# Measurements published in the supplement of paper PMC9135407.
# Several values for one entry are separate records, joined by “and”; a condition that tells them apart may be missing. Identical values can stand only once. Counter-ions that a name gives are not always drawn. Hit rate of the full screen: of about 5,800 compounds, about 620 (11%) showed activity. The sample holds actives, similar compounds and a random draw of the others, so the mix is not that of the screen. Unmarked numbers belong to inactive results.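 The calls were made as follows: active = score above a cut-off or among the top three wells of a plate; in these data no inactive exceeds 0.85.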
# System: primary human hepatic stellate cells (donor 1)
# Experiment: scaled lipid accumulation score (0 = DMSO-like, 1 = nortriptyline-like); higher = stronger HSC inactivation (lipid re-accumulation), active = hit call of the paper
# Details: 48 h
# [1] = library stock concentration: 1 mM
# [2] = library stock concentration: 10 mM
# [3] = library stock concentration: 3.33 mM
# [4] = library stock concentration: 4.7 mM
smiles,measurement,setting,value
"O=P(O)(O)O[C@H]1[C@H](O)[C@@H](O)[C@H](OP(=O)(O)O)[C@@H](OP(=O)(O)O)[C@H]1O [D-myo-Inositol-1,3,4-triphosphate (sodium salt)]",scaled lipid accumulation score,[1],≤ 0
CNCCCC1c2ccccc2C=Cc2ccccc21.Cl [Protriptyline hydrochloride],scaled lipid accumulation score,,1.24 (active)
same,scaled lipid accumulation score,[2],0.911 (active)
CNCCCC1c2ccccc2C=Cc2ccccc21 [Protryptyline hydrochloride],scaled lipid accumulation score,library stock concentration: 6.7 mM,0.698
Nc1nc(OCC2CCCCC2)c2[nH]cnc2n1,scaled lipid accumulation score,[2],≤ -0.055
S=P(N1CC1)(N1CC1)N1CC1 [Thiotepa],scaled lipid accumulation score,[2],≤ -0.027
same,scaled lipid accumulation score,library stock concentration: 10.6 mM,≤ 0
CCCCCCCCCCCCCCCCOCC(CO)OC(C)=O (centres undefined) [1-Hexadecyl-2-O-acetyl-glycerol],scaled lipid accumulation score,[1],0.035
CC(C)N1Cc2cc(S(C)(=O)=O)ccc2N(CCN2CC=C(c3c[nH]c4cc(F)ccc34)CC2)S1(=O)=O,scaled lipid accumulation score,[2],0.137
C[C@@]1(C(=O)Nc2ccc(F)nc2)CCCN1c1nc(Nc2cc(C3CC3)n[nH]2)c2cccn2n1,scaled lipid accumulation score,[3],≤ 0
same,scaled lipid accumulation score,[2],0.177
NC(=O)N1c2ccccc2CC(=O)c2ccccc21 [Trileptal],scaled lipid accumulation score,[2],≤ 0
CN1CCC(=C2c3ccccc3CCc3sccc32)CC1.O=C(O)CC(O)C(=O)O [Pizotifen Malate],scaled lipid accumulation score,[2],1.32 (active)
CN1CCC(=C2c3ccccc3CC(=O)c3sccc32)CC1 [Ketotifen fumarate],scaled lipid accumulation score,,0.627
same,scaled lipid accumulation score,[4],0.276
same,scaled lipid accumulation score,[2],0.172 and 0.737
NC(=O)N1c2ccccc2CC(=O)c2ccccc21 [Oxcarbazepine],scaled lipid accumulation score,[3],≤ 0
same,scaled lipid accumulation score,library stock concentration: 7.9 mM,≤ 0
same,scaled lipid accumulation score,[2],≤ 0 and ≤ -0.027
CN1CCC(=C2c3ccccc3CCc3sccc32)CC1 [Pizotifen Malate],scaled lipid accumulation score,[3],0.473
CN1CCC(=C2c3ccccc3CCc3sccc32)CC1 [Pizotifen malate],scaled lipid accumulation score,,0.782
CN1CCC(=C2c3ccccc3CCc3sccc32)CC1 [Pizotyline malate],scaled lipid accumulation score,[4],0.792
CN1CCC(=C2c3ccccc3CC(=O)c3sccc32)CC1.O=C(O)/C=C/C(=O)O [Ketotifen fumarate],scaled lipid accumulation score,[2],0.913 (active)
CN1CCC(=C2c3ccccc3CC(=O)c3sccc32)CC1,scaled lipid accumulation score,[2],0.593
CN1CCC(=C2c3ccccc3CCc3sccc32)CC1.O=C(O)/C=C\C(=O)O [Pizotyline],scaled lipid accumulation score,[2],1.2 (active)
CN1CCC(=C2c3ccccc3CC(=O)c3sccc32)CC1 [Ketotifen Fumarate],scaled lipid accumulation score,[3],≤ 0
same,scaled lipid accumulation score,[2],0.576
C[C@@]12C[C@@]3(O)O[C@@H](O1)[C@]1(COC(=O)c4ccccc4)[C@H]3C[C@@]12O[C@@H]1O[C@H](CO)[C@@H](O)[C@H](O)[C@H]1O [Paeoniflorin],scaled lipid accumulation score,[3],≤ 0
same,scaled lipid accumulation score,[2],≤ 0
COCc1c(C(C)C)nc(C(C)C)c(/C=C/[C@@H](O)C[C@@H](O)CC(=O)O)c1-c1ccc(F)cc1,scaled lipid accumulation score,[2],0.271
COCc1c(C(C)C)nc(C(C)C)c(/C=C/[C@@H](O)C[C@@H](O)CC(=O)O)c1-c1ccc(F)cc1 [Cerivastatin],scaled lipid accumulation score,library stock concentration: 4.4 mM,0.228
CCCOc1ccc(Br)cc1-c1cc(-c2ccc(Cl)cc2)[nH]c1-c1ccncc1,scaled lipid accumulation score,[2],0.006
O=C1NC(=O)c2cc(Nc3ccccc3)c(Nc3ccccc3)cc21,scaled lipid accumulation score,[2],0.353 and 0.003
Cc1cccc(-c2nn3c(c2-c2ccnc4ccc(C(N)=O)cc24)CCC3)n1,scaled lipid accumulation score,[3],0.006
same,scaled lipid accumulation score,[2],≤ 0
O=C(O)CCC/C=C\C[C@@H]1C(=O)C[C@@H](O)[C@@H]1/C=C/[C@@H](O)CC1CCCCC1 [8-iso-16-cyclohexyl-tetranor Prostaglandin E2],scaled lipid accumulation score,[1],≤ 0
CN1CCCC(n2nc(Cc3ccc(Cl)cc3)c3ccccc3c2=O)CC1 (centres undefined) [Azelastine HCl],scaled lipid accumulation score,[3],0.604
CN1CCCC(n2nc(Cc3ccc(Cl)cc3)c3ccccc3c2=O)CC1 (centres undefined),scaled lipid accumulation score,[2],1.21 (active)
COC1CCN(C(=O)c2cc(Cc3n[nH]c(=O)c4ccccc34)ccc2F)CC1,scaled lipid accumulation score,[3],≤ 0
same,scaled lipid accumulation score,[2],≤ -0.001
CN1CCCC(n2nc(Cc3ccc(Cl)cc3)c3ccccc3c2=O)CC1.Cl (centres undefined) [Azelastine hydrochloride],scaled lipid accumulation score,library stock concentration: 4.8 mM,0.978 (active)
same,scaled lipid accumulation score,[2],0.992 (active)
O=C(c1cc(Cc2n[nH]c(=O)c3ccccc23)ccc1F)N1CCN(C(=O)C2CC2)CC1 [Olaparib],scaled lipid accumulation score,library stock concentration: 80 uM,≤ -0.0005
same,scaled lipid accumulation score,library stock concentration: 400 uM,≤ -0.0045
same,scaled lipid accumulation score,library stock concentration: 2 mM,≤ -0.0045
same,scaled lipid accumulation score,[2],≤ -0.0045
O=C(c1cc(Cc2n[nH]c(=O)c3ccccc23)ccc1F)N1CCN(C(=O)C2CC2)CC1,scaled lipid accumulation score,[3],≤ 0
same,scaled lipid accumulation score,[2],≤ 0
CN1CCCC(n2nc(Cc3ccc(Cl)cc3)c3ccccc3c2=O)CC1.Cl (centres undefined) [Azelastine HCl],scaled lipid accumulation score,[2],1.09 (active)
